Several values for one entry are separate records, joined by “and”; a condition that tells them apart may be missing. Equal values may be shown once. Activity calls are given as the source filed them.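 The calls were made as follows: active = compounds whose cell count with miR-34 switched on is under 0.7 times the count with it off; inactive = the rest.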
Experiment: viability loss with induced miR-34 in A549 – imaging, A549 dox-inducible miR-34, nuclei and caspase counts, primary screen (AID 1347080); also: test concentration not given here
Settings: A549 miR-34 inducible, Hoechst nuclei count, 48 h; stronger effect = lower value; cell number ratio, induced over uninduced

Compound	fold change
NC1[C@H]2CN(c3nc4c(cc3F)c(=O)c(C(=O)O)cn4-c3ccc(F)cc3F)C[C@@H]12 (stereo partly drawn)	1.35 (inactive)
CCn1c(=O)c2c(nc(C=Cc3ccc(OC)c(OC)c3)n2C)n(CC)c1=O	0.891 (inactive)
COc1ccc(CCN(C)CCCC(C#N)(c2cc(OC)c(OC)c(OC)c2)C(C)C)cc1OC (stereo not drawn)	1.02 (inactive) and 0.953 (inactive)
N[C@@H](CC(=O)O)C(=O)O	1 (inactive)
C[C@]12CCC(=O)C=C1CC[C@@H]1[C@@H]2CC[C@@]2(C)[C@H]1CC[C@]2(O)C(=O)CO	1 (inactive)
O=c1[nH]c(=O)n([C@H]2C[C@H](O)[C@@H](CO)O2)cc1Br	0.769 (inactive)
CC1=C(CC(=O)O)c2cc(F)ccc2/C1=C\c1ccc(S(C)(=O)=O)cc1	0.998 (inactive)
CCN1CCc2nc(N)oc2CC1	1.02 (inactive)
NC(CO)(CO)CO	0.909 (inactive)
NC(=O)c1cn(Cc2c(F)cccc2F)nn1	1.05 (inactive) and 0.933 (inactive)
CSc1ccc(C(=O)c2[nH]c(=O)[nH]c2C)cc1	0.968 (inactive)
CC(=O)Oc1cc(C(F)(F)F)ccc1C(=O)O	0.83 (inactive) and 0.986 (inactive)
NC(N)=NCCC[C@H](N)C(=O)O	0.976 (inactive)
COC(=O)C1=C(C#N)NC(C)=C(C(=O)OC(C)C)C1c1cccc([N+](=O)[O-])c1 (stereo not drawn)	0.976 (inactive)
CCCCCCCCCCCCCCCCO	0.9 (inactive)
O=C1NC(=O)[C@@]2(CCOc3ccc(F)cc32)N1	0.973 (inactive)
COc1cc(C)c(C=CC(C)=CC=CC(C)=CC(=O)O)c(C)c1C	0.847 (inactive)
C[N+](C)(C)CCOC(=O)CCC(=O)OCC[N+](C)(C)C	0.999 (inactive) and 0.895 (inactive)
Cc1nc2c([nH]1)c(=O)n(C)c(=O)n2Cc1ccco1	0.936 (inactive) and 0.904 (inactive)
OCCN1CCN(CC/C=C2/c3ccccc3Sc3ccc(C(F)(F)F)cc32)CC1	1.1 (inactive)

Compound	fold change
CC(C)(C)c1ccc(C(=O)CCCN2CCC(OC(c3ccccc3)c3ccccc3)CC2)cc1	1.42 (inactive)
Nc1cc(=O)[nH]c(N)n1	0.958 (inactive)
CC(=O)[C@@]1(O)CC[C@H]2[C@@H]3CCC4=CC(=O)CC[C@]4(C)[C@H]3CC[C@@]21C	0.967 (inactive) and 0.853 (inactive)
COc1cc(C=O)ccc1O	0.931 (inactive)
COC(=O)C1=C(C)NC(C)=C(C(=O)OC(C)(C)CN(C)CCC(c2ccccc2)c2ccccc2)C1c1cccc([N+](=O)[O-])c1 (stereo not drawn)	1.26 (inactive) and 0.934 (inactive)
CCC(=O)c1ccc2c(c1)N(CCCN(C)C)c1ccccc1S2	0.872 (inactive)
COC(=O)C(c1ccccc1Cl)N1CCc2sccc2C1 (stereo not drawn)	0.927 (inactive)
OCCN1CCN(CCCN2c3ccccc3C=Cc3ccccc32)CC1	1 (inactive)
CCNC(=O)N1CCN(CCCC(c2ccc(F)cc2)c2ccc(F)cc2)CC1	0.987 (inactive)
C(=C\c1ccccc1)/CN1CCN(C(c2ccccc2)c2ccccc2)CC1	0.969 (inactive) and 0.928 (inactive)
Nc1cccc2c1CN(C1CCC(=O)NC1=O)C2=O (stereo not drawn)	1.01 (inactive)
COC(=O)[C@@H](N)Cc1ccc(O)c(O)c1	0.967 (inactive)
CCCCc1ncc(/C=C(\Cc2cccs2)C(=O)O)n1Cc1ccc(C(=O)O)cc1	1.04 (inactive) and 0.815 (inactive)
O=C(O)CN(CCOCCOCCN(CC(=O)O)CC(=O)O)CC(=O)O	0.942 (inactive)
CCCCCCCCCCCCCCC[C@H](O)[C@@H](N)CO	0.915 (inactive)
O=C(O)CP(=O)(O)O	0.969 (inactive)
N[C@@H](COP(=O)(O)O)C(=O)O	1.04 (inactive) and 0.898 (inactive)
O=S(=O)(O)Oc1ccc(C(c2ccc(OS(=O)(=O)O)cc2)c2ccccn2)cc1	0.9 (inactive)
CCN(CC)CCCN(c1ccccc1)C1Cc2ccccc2C1	1.07 (inactive)

Same assay, conditions: A549 miR-34 inducible, Hoechst nuclei count, 48 h; measured here: relative caspase fold change +Dox/-Dox

Compound	fold change
NC1[C@H]2CN(c3nc4c(cc3F)c(=O)c(C(=O)O)cn4-c3ccc(F)cc3F)C[C@@H]12 (stereo partly drawn)	1.08
CCn1c(=O)c2c(nc(C=Cc3ccc(OC)c(OC)c3)n2C)n(CC)c1=O	0.866
COc1ccc(CCN(C)CCCC(C#N)(c2cc(OC)c(OC)c(OC)c2)C(C)C)cc1OC (stereo not drawn)	0.481 and 1.24
N[C@@H](CC(=O)O)C(=O)O	1.56
C[C@]12CCC(=O)C=C1CC[C@@H]1[C@@H]2CC[C@@]2(C)[C@H]1CC[C@]2(O)C(=O)CO	0.913
O=c1[nH]c(=O)n([C@H]2C[C@H](O)[C@@H](CO)O2)cc1Br	2.25
CC1=C(CC(=O)O)c2cc(F)ccc2/C1=C\c1ccc(S(C)(=O)=O)cc1	1.86
CCN1CCc2nc(N)oc2CC1	1.71
NC(CO)(CO)CO	0.61
NC(=O)c1cn(Cc2c(F)cccc2F)nn1	0.739 and 0.557
CSc1ccc(C(=O)c2[nH]c(=O)[nH]c2C)cc1	1.32
CC(=O)Oc1cc(C(F)(F)F)ccc1C(=O)O	1.45 and 0.716
NC(N)=NCCC[C@H](N)C(=O)O	1.65
COC(=O)C1=C(C#N)NC(C)=C(C(=O)OC(C)C)C1c1cccc([N+](=O)[O-])c1 (stereo not drawn)	0.643
CCCCCCCCCCCCCCCCO	0.439
O=C1NC(=O)[C@@]2(CCOc3ccc(F)cc32)N1	1.69
COc1cc(C)c(C=CC(C)=CC=CC(C)=CC(=O)O)c(C)c1C	1.06
C[N+](C)(C)CCOC(=O)CCC(=O)OCC[N+](C)(C)C	1.13 and 1.62
Cc1nc2c([nH]1)c(=O)n(C)c(=O)n2Cc1ccco1	1.31 and 1.1
OCCN1CCN(CC/C=C2/c3ccccc3Sc3ccc(C(F)(F)F)cc32)CC1	1.38

Compound	fold change
CC(C)(C)c1ccc(C(=O)CCCN2CCC(OC(c3ccccc3)c3ccccc3)CC2)cc1	0.93
Nc1cc(=O)[nH]c(N)n1	1.28
CC(=O)[C@@]1(O)CC[C@H]2[C@@H]3CCC4=CC(=O)CC[C@]4(C)[C@H]3CC[C@@]21C	1.72 and 1.68
COc1cc(C=O)ccc1O	0.545
COC(=O)C1=C(C)NC(C)=C(C(=O)OC(C)(C)CN(C)CCC(c2ccccc2)c2ccccc2)C1c1cccc([N+](=O)[O-])c1 (stereo not drawn)	1.89 and 0.993
CCC(=O)c1ccc2c(c1)N(CCCN(C)C)c1ccccc1S2	0.831
COC(=O)C(c1ccccc1Cl)N1CCc2sccc2C1 (stereo not drawn)	0.912
OCCN1CCN(CCCN2c3ccccc3C=Cc3ccccc32)CC1	2.29
CCNC(=O)N1CCN(CCCC(c2ccc(F)cc2)c2ccc(F)cc2)CC1	1.62
C(=C\c1ccccc1)/CN1CCN(C(c2ccccc2)c2ccccc2)CC1	1.77 and 1.18
Nc1cccc2c1CN(C1CCC(=O)NC1=O)C2=O (stereo not drawn)	0.954
COC(=O)[C@@H](N)Cc1ccc(O)c(O)c1	1.36
CCCCc1ncc(/C=C(\Cc2cccs2)C(=O)O)n1Cc1ccc(C(=O)O)cc1	0.751 and 0.591
O=C(O)CN(CCOCCOCCN(CC(=O)O)CC(=O)O)CC(=O)O	1.12
CCCCCCCCCCCCCCC[C@H](O)[C@@H](N)CO	1.42
O=C(O)CP(=O)(O)O	1.06
N[C@@H](COP(=O)(O)O)C(=O)O	1.02 and 0.718
O=S(=O)(O)Oc1ccc(C(c2ccc(OS(=O)(=O)O)cc2)c2ccccn2)cc1	1.41
CCN(CC)CCCN(c1ccccc1)C1Cc2ccccc2C1	1.01
